Assay [1] can be described thus: small molecules captured by biotinylated probe aFSTL3 – biochemical, small-molecule microarray, fluorescence 635/667, stem cell growth factor project, primary screen (AID 1064).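 Also: measures binding of the biotinylated anti-FSTL3 antibody to printed compounds.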 To be noted: higher = more signal.
Assay [2] in a line: binders from COS7 lysate, DM2A8 probe, primary screen, torsin A project, cell lysate, small-molecule microarray, fluorescence 635/667 (AID 1065). Conditions: higher = more signal, COS7 lysate expressing mutant human TOR1A.
Assay [3] can be described thus: small molecules captured by biotinylated probe aFGF2 – biochemical, small-molecule microarray, fluorescence 635/667, stem cell growth factor project, primary screen (AID 1067).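 Also: measures binding of biotinylated aFGF2 protein to printed compounds on slides; z-score merges feature fluorescence and signal-to-noise across triplicate slides.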 To be noted: higher = more signal.
Assay [4] is described as follows: small molecules captured by biotinylated probe aFGF10 – biochemical, small-molecule microarray, fluorescence 635/667, stem cell growth factor project, primary screen (AID 1071).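 Also: score merges 667 nm spot intensity and signal to noise from triplicate slides.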 Conditions: higher = more signal.
The target in assay [5] is Neurogenic locus notch homolog protein 2 (Homo sapiens) (UniProt Q04721). The assay can be described thus: small molecules binding Notch2 protein – biochemical, small-molecule microarray, 635 nm fluorescence, stem cell growth factors, primary screen (AID 1073). Conditions: higher = more signal.
The target of assay [6] is Pro-neuregulin-1, membrane-bound isoform (Homo sapiens) (UniProt Q02297). The assay can be described thus: small molecules binding neuregulin-1 protein – biochemical, small-molecule microarray, fluorescence 635/667, psychiatric disease protein project, primary screen (AID 1075).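 Also: score combines 667 nm spot fluorescence with signal to noise.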 Conditions: NRG1 binding, 635 nm fluorescence, higher = more signal.
Assay [7] deals with Neuregulin-1 EGF-like domain. The assay is described as follows: small molecules binding NRG1 EGF domain – biochemical, small-molecule microarray, 635 nm fluorescence, primary screen (AID 1081).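 Also: binding of the protein to compounds printed on small-molecule microarray slides.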 To be noted: higher = more signal.
Assay [8] in a line: FRG1 expression reporter modulators in myotubes – cell-based, C2C12 myotubes, firefly/Renilla luciferase, luminescence, FRG1 inhibition for FSHD, primary screen (AID 1084). Conditions: FRG1 promoter luciferase, higher = more signal, called active from +8 up or from −8 down.
A short description of assay [9]: small molecules captured by biotinylated probe aFST – biochemical, small-molecule microarray, fluorescence 635/667, stem cell growth factor project, primary screen (AID 1086).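 Also: score merges 667 nm fluorescence with signal-to-noise of each printed compound spot.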 To be noted: higher = more signal.
The nature of assay [10]: binders of probe aHhip on microarray, primary screen, stem cell growth factor project, biochemical, small-molecule microarray, fluorescence 635/667 (AID 1087).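 Also: score merges spot fluorescence at 667nm with spot signal to noise ratio.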 Conditions: higher = more signal.
Assay [11] deals with PRMT1 (protein arginine N-methyltransferase 1). The assay is described as follows: small molecules binding arginine methyltransferase PRMT1 – biochemical, small-molecule microarray, 635 nm fluorescence, primary screen (AID 1088).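 Also: binding of Prmt1 protein to compounds spotted on small-molecule microarray slides.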 Conditions: higher = more signal.
Assay [12] is described as follows: growth effects on S. cerevisiae YJM789 – YJM789 clinical isolate, OD600, 24 h, basal, primary screen (AID 1089).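 Also: growth of clinical yeast isolate S. cerevisiae YJM 789 seeded 1000 cells per well; test concentration not given here.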 To be noted: higher = more signal, called active from +8 up or from −8 down.
Assay [13] can be described thus: S. pombe growth modifiers, basal conditions – strain 972, OD600, 24 h, no modulator, primary screen (AID 1090).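 Also: basal condition with compound alone and no growth modifier present; test concentration not given here.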 Conditions: S. pombe 972 growth, higher = more signal, called active from +8 up or from −8 down.
Assay [14] is described as follows: budding yeast growth modifiers under rapamycin – strain BY4716, OD600, 96 h, primary screen (AID 1091). Also: test concentration not given here. To be noted: S. cerevisiae BY4716 + rapamycin, higher = more signal, called active from +8 up or from −8 down.
Assay [15] deals with Torsin-1A-interacting protein 2 (Homo sapiens) (UniProt Q8NFQ8). The assay can be described thus: small molecules binding lysate-expressed LULL1 – cell lysate, human LULL1 lysate, 635/667 nm fluorescence, primary screen (AID 1092).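 Also: probe is lysate of COS7 cells overexpressing human LULL1; score merges per-feature 667 nm fluorescence with signal-to-noise.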 To be noted: small-molecule microarray, hLULL1 lysate binding, 635 nm fluorescence; higher = more signal.
Assay [16] can be described thus: optical density change of DRC41 E. coli – strain DRC41, OD650, 24 h, E. coli filamentation project, primary screen (AID 1093).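 Also: MC1000 strain lacking acrAB efflux and sulA so SOS filamentation is blocked; test concentration not given here.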 To be noted: E. coli DRC41 growth, higher = more signal, called active from +8 up or from −8 down.
A short description of assay [17]: probe aLefty2 binding to arrayed compounds – biochemical, biotinylated probe, 635/667 nm fluorescence, primary screen (AID 1094).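 Also: score merges spot fluorescence near 667 nm with spot signal-to-noise ratio.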 To be noted: small-molecule microarray, higher = more signal.
In assay [18] the test system is Noggin (protein binding on small-molecule microarray). The assay is described as follows: small molecules binding Noggin protein – biochemical, 635/667 nm fluorescence, primary screen (AID 1095).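 Also: score merges 667 nm feature fluorescence with signal to noise over triplicate slides.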 To be noted: 635 nm fluorescence, higher = more signal.
In assay [19] the target is Neurogenic locus notch homolog protein 3 (Homo sapiens) (UniProt Q9UM47). The assay can be described thus: small molecules binding NOTCH3 protein – biochemical, 635/667 nm fluorescence, primary screen (AID 1096). Conditions: small-molecule microarray, 635 nm fluorescence, higher = more signal.
A short description of assay [20]: probe aEGFR binding to arrayed compounds – biochemical, biotinylated probe, 635/667 nm fluorescence, primary screen (AID 1097).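 Also: probe is a biotinylated anti-EGFR antibody binding compounds printed on slides; score combines fluorescence near 667 nm and signal to noise of each spot.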 Conditions: small-molecule microarray, higher = more signal.

The structures appear in SMILES notation. Active and inactive are the calls of the source.

Chain of Torsin-1A-interacting protein 2 (Homo sapiens) (Q8NFQ8 whole entry, looked up): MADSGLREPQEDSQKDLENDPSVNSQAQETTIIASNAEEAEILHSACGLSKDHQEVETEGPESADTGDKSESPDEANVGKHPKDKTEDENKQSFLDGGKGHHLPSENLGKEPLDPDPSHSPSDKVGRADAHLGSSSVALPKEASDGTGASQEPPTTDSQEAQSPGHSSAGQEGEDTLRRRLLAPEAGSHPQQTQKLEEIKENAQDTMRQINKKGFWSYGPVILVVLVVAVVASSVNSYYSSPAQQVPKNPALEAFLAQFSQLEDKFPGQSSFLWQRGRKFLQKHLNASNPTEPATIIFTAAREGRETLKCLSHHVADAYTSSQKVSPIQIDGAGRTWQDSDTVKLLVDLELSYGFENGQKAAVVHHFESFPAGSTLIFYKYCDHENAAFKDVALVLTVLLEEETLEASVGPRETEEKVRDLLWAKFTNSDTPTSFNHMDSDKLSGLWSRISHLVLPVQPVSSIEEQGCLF
Chain of Pro-neuregulin-1, membrane-bound isoform (Homo sapiens) (Q02297 whole entry, looked up, the tested form may be a part, canonical isoform): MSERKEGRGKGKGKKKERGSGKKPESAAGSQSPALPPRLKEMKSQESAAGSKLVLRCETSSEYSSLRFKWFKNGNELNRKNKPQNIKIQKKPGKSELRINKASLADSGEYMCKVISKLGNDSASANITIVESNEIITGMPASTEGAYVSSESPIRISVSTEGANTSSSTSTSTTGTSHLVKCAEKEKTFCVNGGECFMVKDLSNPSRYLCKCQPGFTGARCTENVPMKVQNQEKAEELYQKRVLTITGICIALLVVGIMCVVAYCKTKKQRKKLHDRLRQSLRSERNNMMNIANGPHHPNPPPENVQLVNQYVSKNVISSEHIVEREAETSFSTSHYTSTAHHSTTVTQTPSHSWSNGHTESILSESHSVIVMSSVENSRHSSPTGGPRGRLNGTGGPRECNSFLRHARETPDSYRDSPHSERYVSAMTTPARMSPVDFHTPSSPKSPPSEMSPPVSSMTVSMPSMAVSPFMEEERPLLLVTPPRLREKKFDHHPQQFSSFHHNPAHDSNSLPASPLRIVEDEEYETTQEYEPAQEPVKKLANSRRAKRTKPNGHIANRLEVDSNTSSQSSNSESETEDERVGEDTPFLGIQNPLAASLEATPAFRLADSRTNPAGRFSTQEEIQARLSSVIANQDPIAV
Chain of Neurogenic locus notch homolog protein 3 (Homo sapiens) (Q9UM47 whole entry, looked up): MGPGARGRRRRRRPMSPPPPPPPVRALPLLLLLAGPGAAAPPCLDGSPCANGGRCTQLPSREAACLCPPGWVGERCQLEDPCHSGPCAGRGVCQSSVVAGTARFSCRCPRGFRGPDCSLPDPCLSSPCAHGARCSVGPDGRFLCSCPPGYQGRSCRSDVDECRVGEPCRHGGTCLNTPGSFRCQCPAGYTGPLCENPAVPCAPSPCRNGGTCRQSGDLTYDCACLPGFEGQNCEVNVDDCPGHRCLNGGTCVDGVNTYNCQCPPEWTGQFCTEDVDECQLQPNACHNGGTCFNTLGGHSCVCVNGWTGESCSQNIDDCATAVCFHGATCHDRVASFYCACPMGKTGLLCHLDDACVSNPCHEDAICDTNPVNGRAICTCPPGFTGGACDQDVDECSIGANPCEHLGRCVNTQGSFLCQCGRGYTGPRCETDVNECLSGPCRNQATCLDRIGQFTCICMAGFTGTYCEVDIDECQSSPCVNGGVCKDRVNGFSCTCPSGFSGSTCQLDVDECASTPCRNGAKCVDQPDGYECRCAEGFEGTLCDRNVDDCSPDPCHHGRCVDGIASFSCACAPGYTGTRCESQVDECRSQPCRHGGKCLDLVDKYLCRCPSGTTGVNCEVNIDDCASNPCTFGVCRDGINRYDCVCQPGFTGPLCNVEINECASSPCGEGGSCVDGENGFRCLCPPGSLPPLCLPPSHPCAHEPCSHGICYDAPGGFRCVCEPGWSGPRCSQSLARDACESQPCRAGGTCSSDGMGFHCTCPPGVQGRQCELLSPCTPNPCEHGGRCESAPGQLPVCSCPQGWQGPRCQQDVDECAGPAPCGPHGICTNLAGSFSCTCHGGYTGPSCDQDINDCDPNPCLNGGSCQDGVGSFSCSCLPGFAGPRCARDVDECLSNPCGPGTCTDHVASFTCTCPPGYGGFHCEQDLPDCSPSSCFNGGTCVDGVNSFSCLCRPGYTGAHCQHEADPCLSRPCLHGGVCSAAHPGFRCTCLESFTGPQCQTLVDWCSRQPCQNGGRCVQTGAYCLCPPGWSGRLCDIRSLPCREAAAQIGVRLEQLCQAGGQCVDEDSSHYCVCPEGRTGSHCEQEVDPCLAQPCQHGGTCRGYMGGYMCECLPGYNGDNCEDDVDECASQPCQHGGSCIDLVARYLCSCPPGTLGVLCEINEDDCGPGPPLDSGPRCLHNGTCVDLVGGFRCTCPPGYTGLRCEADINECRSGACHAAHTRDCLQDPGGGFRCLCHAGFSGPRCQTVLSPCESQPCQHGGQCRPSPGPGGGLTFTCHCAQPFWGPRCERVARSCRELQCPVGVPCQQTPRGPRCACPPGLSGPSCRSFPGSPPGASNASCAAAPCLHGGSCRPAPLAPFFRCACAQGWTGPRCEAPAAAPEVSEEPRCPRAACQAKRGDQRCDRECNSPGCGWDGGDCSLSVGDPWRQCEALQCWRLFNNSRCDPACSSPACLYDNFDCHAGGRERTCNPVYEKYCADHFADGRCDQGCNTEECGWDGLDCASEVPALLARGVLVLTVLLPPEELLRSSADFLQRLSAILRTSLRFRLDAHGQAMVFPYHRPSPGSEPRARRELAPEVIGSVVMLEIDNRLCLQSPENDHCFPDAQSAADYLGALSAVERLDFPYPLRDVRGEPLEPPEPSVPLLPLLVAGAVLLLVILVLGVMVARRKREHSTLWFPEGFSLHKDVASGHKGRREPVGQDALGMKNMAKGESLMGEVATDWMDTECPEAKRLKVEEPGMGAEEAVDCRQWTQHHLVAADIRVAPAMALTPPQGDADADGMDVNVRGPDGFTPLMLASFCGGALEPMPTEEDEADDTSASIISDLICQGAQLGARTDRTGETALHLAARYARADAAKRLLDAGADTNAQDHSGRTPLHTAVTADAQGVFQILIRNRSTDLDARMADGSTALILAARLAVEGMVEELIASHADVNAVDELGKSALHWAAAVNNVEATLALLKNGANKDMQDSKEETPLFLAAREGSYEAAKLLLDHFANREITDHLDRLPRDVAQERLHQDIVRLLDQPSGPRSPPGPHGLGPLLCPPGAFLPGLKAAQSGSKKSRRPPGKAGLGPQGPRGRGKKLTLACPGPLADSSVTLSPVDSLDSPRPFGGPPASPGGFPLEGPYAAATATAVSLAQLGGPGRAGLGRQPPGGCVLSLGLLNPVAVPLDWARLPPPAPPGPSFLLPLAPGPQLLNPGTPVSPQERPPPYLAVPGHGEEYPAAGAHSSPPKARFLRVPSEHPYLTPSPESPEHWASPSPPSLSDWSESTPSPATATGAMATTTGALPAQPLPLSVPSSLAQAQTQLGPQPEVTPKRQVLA

For the molecule `CSCC[C@@H]1NC(=O)CC=C[C@@H](C)COC(=O)[C@@H](C)COC1=O`, the composite z-score was -0.324 in assay [1]; 2.62 in assay [2]; -0.144 in [3]; -0.456 in assay [4]; -0.239 in assay [5]; -1.21 in assay [6]. The composite z-score in assay [7] is 0.129; in assay [9] it was -0.485; in assay [10], -0.391; in [11] it was 1.21; in [15], 0.0424; in [17], -0.103. Besides, the composite z-score in assay [18] was 0.882; in [19], -0.142; in assay [20] it was -0.197. Also, the z-score is -0.371 (inactive) in assay [8]; 0.506 (inactive) in assay [12]; -0.463 (inactive) in assay [13]; -0.318 (inactive) in assay [14]; 0.59 (inactive) in [16].
As to `CC(C)=CCCC(C)=CCON=C1C[C@@H](O)[C@@H](O)[C@@H]2[C@@H]3C(=O)N(C4CCCCC4)C(=O)[C@@H]3CC[C@@H]12`, the composite z-score in [1] is 1.18; in assay [2] it was 0.76; in [3], -0.132; in assay [4], 0.332; in [5] it was -0.0557; in assay [6], -0.148. Moreover, the composite z-score in assay [7] is 0.598; in [9], 0.0152; in assay [10], -0.374; in assay [11], 0.614; in assay [15], -0.687; in assay [17], -0.15. Besides, the composite z-score in assay [18] is 0.615; in assay [19], -0.407; in assay [20] it was -0.0956. Further, the z-score in assay [8] is 0.735 (inactive); in assay [12] it was -0.671 (inactive); in [13] it was -2.8 (inactive); in assay [14], -0.513 (inactive); in [16], -0.257 (inactive).
With `CO[C@H]1COC(=O)CCC[C@@H](C)[C@H](OC)COC(=O)[C@@H]2CCCN2C(=O)CC=C[C@@H]1C`, the composite z-score in assay [1] is -0.442; in [2], 2.09; in [3], -0.294; in [4], -0.142; in assay [5] it was -0.164; in [6], -0.508. Also, the composite z-score in assay [7] was 0.505; in assay [9], -0.194; in assay [10], 0.113; in [11] it was 1.53; in assay [15] it was -1.77; in [17], -0.183. The composite z-score in assay [18] came to 1.82; in assay [19], 0.473; in [20], 0.0869. Moreover, the z-score is 0.362 (inactive) in assay [8]; -0.671 (inactive) in [12]; 0.044 (inactive) in assay [13]; -0.986 (inactive) in [14]; -0.476 (inactive) in assay [16].
On to `CC(C)(C)N1C(=O)[C@H]2[C@H]3[C@H](O)[C@H](O)CC(=NO[C@@H]4O[C@H](CO)[C@@H](O)[C@H](O)[C@H]4O)[C@H]3CC[C@H]2C1=O`, for which the composite z-score in [1] is -0.477; in [2], 0.128; in assay [3] it was -0.17; in assay [4], 0.569; in [5], 0.45; in assay [6], 0.947. For the same molecule, the composite z-score in assay [7] is 0.389; in assay [9], 0.263; in assay [10] it was -0.0994; in assay [11], 0.693; in [15], 0.959; in assay [17] it was -0.0603. In addition, the composite z-score in assay [18] was found to be 0.593; in assay [19], 0.155; in assay [20] it was 0.0334. In addition, the z-score in [8] was 0.599 (inactive); in [12], 0.768 (inactive); in [13], -1.05 (inactive); in assay [14], -0.235 (inactive); in assay [16], -0.864 (inactive).
For `O=C1C[C@@H](O)[C@@H](O)[C@@H]2[C@@H]3C(=O)N(C[C@@H]4CCCO4)C(=O)[C@@H]3CC[C@@H]12`, the composite z-score in assay [1] is -0.58; in [2] it was 0.203; in assay [3], -0.0329; in [4] it was 0.58; in assay [5], 0.686; in assay [6] it was 0.123. For the same molecule, the composite z-score in assay [7] is 0.459; in [9], 0.817; in assay [10] it was 0.21; in assay [11] it was 0.282; in [15], 1.17; in [17], -0.0708. Moreover, the composite z-score in assay [18] worked out at 0.658; in assay [19], 0.472; in [20], 0.091. Moreover, the z-score in assay [8] was -1.13 (inactive); in assay [12] it was -0.217 (inactive); in assay [13] it was -0.519 (inactive); in [14] it was -0.404 (inactive); in assay [16], 0.48 (inactive).

The record behind these values is PubChem BioAssay.
